Sampled rows, rich in hits. Any-hit rate of the full collection: about 8%.
KB-V1 MDR tox: KB-V1 MDR subline cytotoxicity | KB-V1 MDR cells viability, CellTiter-Glo, 72 h | Potency, µM (top dose mostly 46.1 µM), actives largely listed as cytotoxic | hit rate 3.4% among 400,000 | AID 1347076; further: on the % scale 0 is the no-effect control and ±100 the full control effect; nearly all actives have a fitted effect of over 60% in size
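Cells of the MDR subline KB-V1 are plated, dosed with compound at multiple concentrations, and incubated 72 h at 37 degrees C; CellTiter-Glo is then added and luminescence read after 10 min.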
HT1080 IDH1KD tx: toxicity to HT-1080 IDH1 knockdown cells (counter line); HT-1080 IDH1 knockdown viability, ATP luminescence, 48 h; Potency, µM (top dose mostly 46.1 µM), without a hit: top-dose activity, negative = toxicity, most hits filed as cytotoxic; hit rate 2% among 360,000; AID 686971;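 further: 0% = DMSO wells and -100% = cell-free medium wells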
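HT-1080-IDH1KD cells (IDH1 knocked down), 750/well in RPMI with 5% FBS, treated with compound 48 h at 37 degrees C. Viability by CellTiter-Glo luminescence, normalised to DMSO and no-cell wells; concentration-response curves classed.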
SW480 rereplic: DNA re-replication induction in SW480 cells. Potency, µM (highest dose often 46.1 µM), inactives show top-dose re-replication activation, most hits filed as activators. SW480 DNA re-replication, Hoechst DNA content imaging, 48 h. hit rate 1.8% among 340,000; further: % of control where 0% means no effect; nearly all actives have a fitted effect of over 55% in size
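Hoechst fluorescence of nuclei (405 nm excitation, 500-530 nm emission) measured by plate-scanning imager after 48 hr compound exposure at 37 C; re-replication scored as increased number of nuclei with elevated intensity.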
KB-3-1 tox: KB-3-1 parental cell cytotoxicity | hit rate 1.4% among 400,000 | Potency, µM (top dose mostly 46.1 µM), usual class: cytotoxic | KB-3-1 viability, CellTiter-Glo ATP luminescence, 72 h | AID 1347075; further: on the % scale 0 is the no-effect control and ±100 the full control effect; nearly all actives have a fitted effect of over 60% in size
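Here the drug-naive KB-3-1 line serves as comparator for MDR sub-line selectivity; cells received compound titrations, 72 h at 37 °C, then CellTiter-Glo readout.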
HT1080NT lethal: kills 2HG-producing HT-1080-NT fibrosarcoma cells. HT-1080-NT fibrosarcoma viability, CellTiter-Glo ATP luminescence, 48 h. Potency, µM (top dose mostly 46.1 µM), inactives show top-dose activity, negative = less viability, usual class: cytotoxic. hit rate 1.6% among 360,000. AID 686970;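 further: NT is the 2HG producing partner of a matched IDH1 knockdown line; 0% = DMSO-treated cells and -100% = media-only wells without cells; nearly all actives have a fitted effect of over 55% in size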
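HT-1080-NT fibrosarcoma cells (2HG-overproducing), 750 cells/well in RPMI with 5% FBS, dosed after 2 h and incubated 48 h at 37C. CellTiter-Glo luminescence normalized to DMSO and no-cell wells; concentration-response curves fitted and classed.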
MCF10A rerep: DNA re-replication induction in MCF 10a cells. hit rate 2.9% among 350,000. AID 624296. MCF 10A DNA re-replication, Hoechst nuclear intensity, 48 h. Potency, µM (doses to about 46.1 µM), for the others: at the top dose activity, positive = re-replication, most hits filed as activators; further: % of control where 0% means no effect; nearly all actives have a fitted effect of over 50% in size
* hit, by the source's call; i = inactive; u = inconclusive; x = no result given; ! = not confirmed by another sample; [ ] = dose if it differs, or a comment. The call rests on the fitted dose curve; in most records, active means well fitted curve in the direction sought with a large enough effect; inconclusive means small, poorly fitted or top-dose-only effect, or another doubt; inactive means no such curve, though single readings can be large; an effect the other way counts as inactive or inconclusive. Potency means the concentration at half of the fitted maximal effect.

SMILES | KB-V1 MDR tox | HT1080 IDH1KD tx | SW480 rereplic | KB-3-1 tox | HT1080NT lethal | MCF10A rerep
CCOC(=O)[C@H]1[C@H]2COc3cc(OC)ccc3[C@@H]2N2C(=O)c3cc(F)ccc3NC(=O)[C@@]12C | i | 3.1% | -2.3% | i | -0.3% | 19.8%
COCCSc1nnc(NC(=O)Cc2ccccc2OC)s1 | 18.4µM* | 17.0% | 0.3% | i | 14.0% | 4.7%
O=C(Nc1cccc(S(=O)(=O)NC2=NCCC2)c1)c1cc(-c2ccccn2)nc2ccccc12 | i | u | 4.7% | i | 23.1µM* | 0.7%
COc1cc(NC(=O)[C@@H](NC(=O)c2ccco2)C(C)C)c(OC)cc1NC(=O)c1ccccc1 | i | 8.1% | 0.9% | i | 6.0% | 17.0%
CCSC(=Nc1ccccc1)N1CCOCC1 | i | 21.4% | -6.3% | i | 23.1% | -35.2%
COc1ccc(C2c3ccc4ccccc4c3Oc3ncn(Cc4ccco4)c(=N)c32)cc1OC (stereo not drawn) | u | 20.6µM* | u | u | 20.6µM* | u
CCCN1CCC(=O)N(CCSc2ccc(OC)cc2)CC1 | i | 23.1µM* | u | u | u | u
Cc1ccc(Cl)cc1NC(=O)CN1C(=O)NC2(CCCCCC2)C1=O | 20.6µM* | -2.2% | -1.4% | i | -9.5% | 1.1%
COc1ccccc1CNC(=O)[C@H](CCSC)NC(=O)[C@@H]1Cc2ccccc2CN1 | i | 0.5% | 7.31µM* | u | -0.2% | 16.1%
Cc1cc(C)c(S(=O)(=O)/N=C2\C=C(NS(=O)(=O)c3ccccc3)C(=O)c3ccccc32)c(C)c1 | i | -6.8% | -5.8% | i | -5.7% | 14.3%
COc1ccc(OC)c(N(CC(=O)N2CCC(C)CC2)S(=O)(=O)c2ccccc2)c1 | 7.31µM* | 11.2% | -4.3% | i | 11.5% | 4.4%
CCOC(=O)c1cc(-c2ccco2)nc2c1c(C)nn2-c1ccccc1 | i | 6.1% | 14.7% | i | 3.5% | 9.2µM*
CC(=O)NC1=C(NC2CCS(=O)(=O)C2)C(=O)c2ccccc2C1=O (stereo not drawn) | i | -9.4% | 18.4µM* | u | -10.1% | u
Cc1cc(Cl)cc(Br)c1OCCCN1C(=O)NC(C)(C)C1=O | 18.4µM* | 5.2% | 5.5% | u | -3.6% | 10.3%
O=C(CC(c1ccccc1)c1cc(Br)ccc1O)N1CCCCC1 (stereo not drawn) | i | 4.8% | 6.8% | i | 4.5% | 17.6%
Clc1cc(Cl)c(Cl)cc1Cl | i | 1.8% | 1.8% | i | 7.6% | 1.5%
COc1ccc2cc(C(C)CO)ccc2c1 (stereo not drawn) | x | x | -0.4% | x | x | 8.1%
CS(=O)(=O)N(Cc1ccccc1)c1ccc(C(=O)Nc2cccnc2)cc1 | i | 0.0% | -1.2% | i | -49.7% | -50.3%
CC(C)COCC(CN(Cc1ccccc1)c1ccccc1)N1CCCC1 (stereo not drawn) | 18.4µM* | 15.8µM* | 0.5% | i | 16.4µM* | 1.4%
CC1CCN(Cc2nnnn2CCCC(=O)NC(c2ccccn2)C(F)(F)F)CC1 (stereo not drawn) | u | 2.0% | 3.0% | i | 8.1% | 20.6µM*
CCN(CC)CCC(=O)N1C/C(=C/c2ccccc2)C(=O)/C(=C\c2ccccc2)C1 | u | 2.91µM* | u | i | u | u
O=C(Cc1ccccc1)Nc1cccc(N2C(=O)C=CC2=O)c1 | i | u | 9.2µM* | i | -11.7% | 11.6µM*
CCC(C(=O)N1CCC(C(N)=O)CC1)n1nc(C)n2c(cc3occc32)c1=O (stereo not drawn) | i | 11.0% | -3.5% | i | 0.2% | 1.0%
O=C(NC(NC(=S)Nc1c(Cl)cc(Cl)cc1Cl)C(Cl)(Cl)Cl)OCc1ccccc1 (stereo not drawn) | 11.6µM* | u | u | u | u | 13µM*
CCOc1ccc(C(C(=O)NCC2CCCO2)N(CCc2cccc(C)c2)C(=O)c2snc(C(N)=O)c2N)cc1 (stereo not drawn) | 20.6µM* | u | 14.5% | u | u | u
SMILES | KB-V1 MDR tox | HT1080 IDH1KD tx | SW480 rereplic | KB-3-1 tox | HT1080NT lethal | MCF10A rerep
O=C(c1cccs1)N1N=C(c2ccccc2)CC1c1ccccc1O (stereo not drawn) | i | -22.2% | u | i | -27.6% | u
CCCn1nnc(NC(=O)C(c2ccccc2)c2ccccc2)n1 | 18.4µM* | 5.5% | 1.4% | i | 2.1% | -1.2%
CCOC(=O)c1sc(NC(=O)c2nc3ncccn3n2)c(C(=O)OC(C)C)c1C | i | x | x | i | x | x
CCOC(=O)C1=C(C)C(c2cccc(Oc3ccccc3)c2)NC(=S)N1 (stereo not drawn) | u | u | 6.3% | i | u | u
O=C(Nc1cccc(C(F)(F)F)c1)c1cc2c(=O)c3ccccc3oc2nc1C(F)(F)F | 20.6µM* | 2.3% | -1.7% | i | -3.8% | 8.3%
O=C(NCc1ccc(F)cc1)c1cc(C2CCCCN2S(=O)(=O)Cc2ccccc2)on1 (stereo not drawn) | i | -4.5% | x | i | -2.0% | x
CC[C@@]1(c2ccccc2OC)ON(c2ccccc2C(F)(F)F)C1=O | u | u | u | u | -26.9% | u
O=C(C#Cc1ccccc1)c1ccco1 | i | 6.51µM* | 5.8µM* | u | 11.6µM* | u
CCc1ccccc1N1CC(c2nc3ccccc3n2Cc2cccc(C)c2)CC1=O (stereo not drawn) | i | x | x | i | x | x
COc1ccc(S(=O)(=O)N2CCN(C(=O)c3cccnc3)CC2)cc1OC | i | 1.8% | -40.4% | i | -0.8% | -5.5%
O=C(/C=C/c1ccco1)NC(=S)Nc1ccc(N2CCCC2)cc1 | u | u | u | u | u | 20.6µM*
O=C(Nc1cccc(Br)c1)c1ccn[nH]1 | u | -0.9% | -9.5% | 11.2µM* | 9.1% | 4.0%
O=C(CSC1=NS(=O)(=O)c2ccccc21)Nc1ccccc1 | i | -1.7% | 1.4% | 14.6µM* | -1.8% | u
CCc1ccc(NC(=O)/C(C#N)=C/c2cc3ccc(C)cc3nc2N2CCOCC2)cc1 | i | -12.9% | -3.2% | i | -10.7% | 8.2µM*
Cc1ccccc1NC(=S)N/N=C1\CC(C)(C)Oc2ccc(O)cc21 | i | -20.5% | 18.7% | u | -29.5% | 16.3%
COC(=O)C1=CN(c2ccc(OC)cc2)C(N)=C(C#N)C1c1ccc(OC)cc1 (stereo not drawn) | i | -15.2% | x | i | -17.2% | x
Cc1ccc(NCc2ccccc2-c2nnc(-c3ccccc3Cl)o2)cc1Cl | i | x | x | i | x | x
CCCN1C(=O)c2ccccc2NC1c1cc(OC)c(OC)c(OC)c1 (stereo not drawn) | i | 1.4% | 0.5% | i | 3.5% | 3.6%
COc1ccc(C(=O)NC2CCN(C(=S)Nc3ccc(C)cc3)CC2)cc1 | i | -15.6% | 0.5% | i | 0.1% | u
NC(=O)C1CCN(c2nc(C3CC3)nc3c2nnn3Cc2ccccc2Cl)CC1 | i | -1.1% | -1.9% | i | 2.9% | 20.6µM*
